According to PubChem BioAssay (NCI):
Compounds without any hit were thinned out: in the full panel of roughly 83,000, 20% have a hit.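 Activity criterion: percent growth below 10, measured after cells in 96-well plates were exposed to a single compound concentration for 48 hours.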 The source made the active and inactive calls.

System: SR leukemia
Assay: NCI-60 one-dose screen, 48 h (100 = growth as untreated, 0 = no growth, -100 = all killed)
Settings: 10 µM unless noted

Structure (SMILES) | growth
O=C(Cn1c2ccccc2c2ccncc21)N/N=C/c1c[nH]c2ccccc12 | 40.6% (inactive)
Cc1ccc(-c2nc3c(N=Nc4ccc(S(N)(=O)=O)cc4)c(N)nn3c(N)c2C#N)cc1 | 28.9% (inactive)
O=C(Nc1ccccc1Cl)c1c[nH]c(=O)c(-c2ccc(N3CCCOC4(CC4)C3)cc2)c1 | 39.6% (inactive)
OC(COc1ccccc1Cl)CN1CCN(c2ccc(Cl)cc2)CC1 (stereo unspecified) | 92.3% (inactive)
Nc1nccc2c1ccn2-c1ccc(NC(=O)Nc2cccc(C(F)(F)F)c2)cc1 | 91.5% (inactive)
O=C(Nc1ccc(-n2ccc3c(NC(=O)c4ccccc4)nccc32)cc1)Nc1cccc(C(F)(F)F)c1 | 18.8% (inactive)
O=C1C(Cl)=C(Nc2ccccc2)C(=O)C(Cl)=C1Nc1ccccc1 | 111% (inactive)
CC(=O)Nc1ccc([I+]c2ccc([N+](=O)[O-])cc2)cc1 | 87.7% (inactive)
CCN1CCN(Cc2ccc(NC(=O)Nc3cccc(-n4ccc5c(NC(=O)c6ccccc6)nccc54)c3)cc2C(F)(F)F)CC1 | 64.3% (inactive)
O=C(Nc1cccc(-n2ccc3c(NC(=O)c4ccccc4)nccc32)c1)c1cccc(C(F)(F)F)c1 | 1.05% (active)
CC(=O)N[C@@H](CNC(=O)c1cc(NC(=O)c2cc(NC(=O)c3cc(NC(=O)c4nccn4C)cn3C)cn2C)cn1C)CC(=O)Nc1cn(C)c(C(=O)Nc2cc(C(=O)Nc3cc(C(=O)Nc4cc(C(=O)NCCCN(C)CCCNC(=O)c5cccc(C(=O)O)c5)n(C)c4)n(C)c3)n(C)c2)n1 | 77.2% (inactive)
